Data as given in PubChem BioAssay (NCI).
About 83,000 compounds went through this panel and 20% of them were active in at least one assay; those are over-represented in the sample as a whole.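 Negative percent growth values reflect cell death: -40 means 40% of the cells present at the start died, and -100 means all died.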 The source made the active and inactive calls.

These compounds were tested on HL-60(TB) leukemia (assay: NCI-60 one-dose screen, 48 h (100 = growth as untreated, 0 = no growth, -100 = all killed)). Details: 10 µM unless noted.
Experimental: Growth inhibition of the HL-60(TB) human tumor cell line is measured as a screen for anti-cancer activity. Cells are grown in 96 well plates and exposed to the test compound for 48 hours. Compounds are tested at a single concentration, which is 10^-5 M for most compounds. The reported endpoint is percent growth (GI% or GIPRCNT), where numbers from 0 - 100% represent growth inhibition, and numbers from -100% - 0 represent cell death. For example, a value of 40 represents 60% growth inhibition. A value of 0 means no net growth occurred over the course of the experiment. A value of -40 indicates 40% of cells at the beginning of the experiment died by the end of the experiment. A value of -100 means all cells are dead at the end of the experiment.
NCI-60 Human Tumor Cell Lines Screen was performed using the standard one-dose NCI protocol, which is described in more detail at https://dtp.cancer.gov/discovery_development/nci-60/default.htm.
Compounds with GIPRCNT values below 10 were considered active. Activity score was based on GIPRCNT using the following formula: […]
Score is 0 for GIPRCNT values of 100 or above, 50 for GIPRCNT values of 0, and 100 for GIPRCNT values of -100.
With N#Cc1c(-c2ccc(Br)cc2)nc2n[nH]c(-c3ccc(Br)cc3)c2c1-c1ccc(F)cc1 the growth was 80.4% (inactive).
For Fc1ccc(F)c(CNc2nc(SCCN3CCOCC3)nc3c2cnn3CC(Cl)c2ccc(Br)cc2)c1 (stereo not given), the growth was -12.3% (active).
For Cc1cc(=O)oc2cc(OCCCOc3ccc(/C=C/C(=O)Nc4ccccc4N)cc3)ccc12, the growth was 1.53% (active).
For C=C1CC[C@@H]2[C@]3(C)COC(c4cn[nH]c4-c4ccc(C)cc4)O[C@@H]3CC[C@@]2(C)[C@@H]1C/C=C1/C(=O)OCC1O (stereo not given in full), the growth was 7.26% (active).
Cn1cc(-c2cc(N)n3nc(-c4cn(C)c5ncc(Br)cc45)cc3n2)c2cc(Br)cnc21 was tested, and the growth was -71.2% (active).
For O=C(NO)c1ccc(CNC(=O)[C@H]2Cc3c([nH]c4ccccc34)[C@H](c3ccc(Cl)cc3)N2)cc1, the growth was 4.62% (active).
COc1ccc(C2=NN(C(C)=O)C(c3ccc(OCc4ccc(Cl)cc4)c(OC)c3)C2)cc1OC (stereo not given) was tested, and the growth was 34.6% (inactive).
For COC(=O)/C=C/c1cccc2c1C(=O)NC(C)(c1cc3ccccc3oc1=O)N2 (stereo not given), the growth was 40% (inactive).
For CC1=C(C(=O)c2ccccc2)C(c2cccc(Cl)c2Cl)n2c(nc3ccccc32)N1 (stereo not given), the growth was 36.1% (inactive).
For O=C(c1ccc(Cl)cc1)C1[C@H](c2ccccc2Br)[C@@H](c2ccccc2)NC12C(=O)Nc1ccc(Cl)cc12 (stereo not given in full), the growth was 32% (inactive).
For CC1(c2cc3cc(Cl)ccc3oc2=O)NC(=O)c2c(/C=C/C(=O)OC3CC4CCC3(C)C4(C)C)cccc2N1 (stereo not given), the growth was 29% (inactive).
In the case of O=c1[nH]c2ccccc2cc1CSc1ccc(Nc2nccc(-c3ccc(Cl)cc3)n2)cc1, the growth is reported as 74.8% (inactive).
With COc1ccc(C(=O)C[n+]2cccc3c4ccccc4ccc32)cc1 the growth was 22% (inactive).
With COc1cccc(C(=O)CSc2nc(-c3ccc(OCc4ccccc4)c(OC)c3)c(C#N)c(=O)[nH]2)c1 the growth was 97.2% (inactive).
With C/C(=N\N=C\c1ccc(Cl)c([N+](=O)[O-])c1)c1ccc2c(c1)Nc1ccccc1S2 the growth was 51% (inactive).
With Cn1cc(-c2cc(N)n3nc(-c4c[nH]c5ccccc45)cc3n2)c2ccccc21 the growth was -24.5% (active).
With COc1ccc2c(c1)c(-c1cc3nc(-c4cn(C)c5ncc(Br)cc45)cc(N)n3n1)cn2C the growth was -59.7% (active).
In the case of COC(=O)C[C@](O)(CCCC(C)C)C(=O)O[C@H]1C(OC)=C[C@@]23CCCN2CCc2cc4c(cc2[C@@H]13)OCO4, the growth is reported as -28.7% (active).
In the case of CN(C)CCCNC(=O)c1cc(NC(=O)c2cc(NC(=O)c3ccc(/C=C/c4ccccc4)cc3)cn2C)cn1C, the growth is reported as -37.7% (active).
In the case of COc1ccccc1[C@H]1C(C(=O)c2ccc(O)cc2)C2(N[C@@H]1c1ccccc1)C(=O)Nc1ccc(Br)cc12 (stereo not given in full), the growth is reported as 10.5% (inactive).
With Cn1cc(-c2cc3nc(-c4c[nH]c5ccc(Cl)cc45)cc(N)n3n2)c2ccccc21 the growth was -34.2% (active).
In the case of COc1ccc2[nH]c(O)c(N=Nc3nc(-c4ccc(C#N)cc4)cs3)c2c1, the growth is reported as 84.4% (inactive).
Cc1cccc(NC(=O)CSc2nc3ccc(F)cc3c(=O)n2-c2ccc(Cl)cc2)c1C was tested, and the growth was 96.4% (inactive).
In the case of CC(=O)c1ccc2c(N)c(C(=O)Nc3ccc(C(F)(F)F)cc3)sc2n1, the growth is reported as 50% (inactive).
N#Cc1c(NC(=O)N2CCOCC2)n(-c2ccc(OC(F)(F)F)cc2)c2cc(F)ccc12 was tested, and the growth was 91.2% (inactive).
With COC(=O)C[C@](O)(CCCC(C)(C)O)C(=O)O[C@H]1C(OC)=C[C@@]23CCCN2CCc2cc4c(cc2[C@@H]13)OCO4 the growth was -30.3% (active).
With CCOc1ccc(C(=O)NC(=S)Nc2ccc(S(N)(=O)=O)cc2)cc1 the growth was 103% [100 µM] (inactive).
In the case of Cc1ccc(S(=O)(=O)N2CCN(S(=O)(=O)c3oc(-c4ccccc4)nc3C#N)CC2)cc1, the growth is reported as 69.4% (inactive).
For COc1ccc(NCc2cn(-c3ccc(C(=O)O)cc3)nc2-c2ccc(F)cc2)cc1C(F)(F)F, the growth was 49.9% (inactive).
Cc1ccc(-c2nc(Nc3ccc(C)c(S(N)(=O)=O)c3)c3ccccc3n2)cc1 was tested, and the growth was 89.1% (inactive).
For O=c1ccc(Cn2c(C(F)(F)F)cc3c(Cl)ncnc32)c[nH]1, the growth was -20.6% (active).
For COc1cc2oc(-c3cccc(C(=O)Nc4cccc([N+](=O)[O-])c4)c3)cc(=O)c2c(OC)c1OC, the growth was 101% (inactive).
O=C(N/N=C/c1ccc(Cl)o1)c1[nH]c2ccc(Br)cc2c1-c1ccccc1 was tested, and the growth was -42.4% (active).
With O=C(CSc1nnc(-c2ccc(-c3nc4ccc(Cl)cc4[nH]3)cc2)o1)Nc1ccccc1 the growth was 42.1% (inactive).
O=C1NC(=NC23CC4CC(CC(C4)C2)C3)N/C1=C\c1ccc2ncccc2c1 was tested, and the growth was -11.2% (active).
For CC1(C)CC[C@]2(C(=O)O)CC[C@]3(C)C(=CCC4[C@@]5(C)C[C@@H](O)[C@@H]6OC(c7ccccc7Br)OC[C@@]6(C)C5CC[C@]43C)C2C1 (stereo not given in full), the growth was 4.07% (active).
With O=C(CSc1nnc(-c2ccc(-c3nc4ccccc4[nH]3)cc2)o1)Nc1ccccc1 the growth was 53.5% (inactive).
With Cn1cc(-c2cc(N)n3nc(-c4c[nH]c5ccccc45)cc3n2)c2cc(Br)ccc21 the growth was -18.3% (active).
For O=C(NO)c1ccc(Cn2ccc3c(NCc4ccccc4)ncnc32)cc1, the growth was -16% (active).
For C/C(=N/O)c1ccc(NC(=O)CSc2nnc(-c3ccc(-c4nc5ccc(Cl)cc5[nH]4)cc3)o2)cc1, the growth was 44% (inactive).
